Only some compounds are listed: those with a hit (about 2.4% of all), similar ones and a draw of the others.
ATXN2 expr inh – Primary qHTS for Inhibitors of ATXN expression; HEK-293 ATXN2-luciferase reporter, luminescence, 24 h; Potency, µM (highest dose often 57 µM), inactives show at the highest dose activity change, negative = inhibition, actives largely listed as inhibitors; 0.72% of 360,000 active; AID 1745845, 2022; further: on the % scale 0 is the no-effect control and ±100 the full control effect; nearly all actives have a fitted effect of over 55% in size
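qHTS (up to 57 uM final) was run with 24 h compound exposure of reporter cells at 37 °C. Each well was multiplexed: SteadyGlo luminescence measured ATXN2-luciferase expression after a fluorogenic Gly-Phe-AFC viability readout (25 uM final).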
S2 tox – Viability Counterscreen for Primary qHTS for Inhibitors of ATXN expression | S2 cells (HEK-293 line with an ATXN2-luciferase reporter) viability, CellTiter-Fluor protease fluorescence, 24 h | Potency, µM (doses to about 56.7 µM), most hits filed as cytotoxic | 0.49% of 400,000 active | AID 651635, 2014; further: nearly all actives have a fitted effect of over 40% in size
Apoferritin bind – qHTS Assay for Identification of Novel General Anesthetics. Potency, µM (top dose mostly 77.5 µM), for the others: top-dose activity change, negative = displacement, actives largely listed as inhibitors. apoferritin/1-aminoanthracene competitive binding, fluorescence. 0.074% of 350,000 active; further: on the % scale 0 is the no-effect control and ±100 the full control effect; nearly all actives have a fitted effect of over 20% in size
Target sequence (P02791 2-175 limits assumed): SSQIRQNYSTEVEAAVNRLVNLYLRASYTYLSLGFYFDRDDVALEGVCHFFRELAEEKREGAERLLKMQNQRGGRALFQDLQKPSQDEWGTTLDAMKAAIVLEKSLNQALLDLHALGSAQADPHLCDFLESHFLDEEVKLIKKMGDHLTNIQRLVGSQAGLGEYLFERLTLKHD
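Horse-spleen apoferritin (10 uM) in 50% saturated 1-aminoanthracene in PBS was incubated 10 min at room temperature with compound. Fluorescence (ex 380, em 535 nm) was normalized to free and bound 1-AMA, with concentration-response fitted by a four-parameter Hill equation.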
TGFb SMAD3 inh – qHTS for Inhibitors of TGF-b. 1.2% of 410,000 active. Potency, µM (top dose mostly 46.1 µM), for the others: top-dose activity, negative = inhibition, usual class: inhibitors. HepG2 CAGA-GFP TGF-b/SMAD3 reporter, GFP fluorescence, 18 h; TGF-beta stimulated, 500 pg/mL final. AID 588855, 2011; further: on the % scale 0 is the no-effect control and ±100 the full control effect; nearly all actives have a fitted effect of over 65% in size
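HEPG2 CAGA-GFP, 1000 cells/well; 2 h settle, 37 C; cpd via pin tool; TGF-b 500 pg/mL final; 18 h, 37 C; GFP imaging ex488/em500-530; %Activity normalised to -TGF-b and +DMSO controls; CRC fit, curve class.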
HepG2 tox – qHTS for Inhibitors of TGF-b: Cytotox Counterscreen; HepG2 CAGA-GFP viability, ATP luminescence, 18 h; Potency, µM (top dose mostly 46.1 µM), without a hit: at the top dose activity change, negative = cytotoxicity, actives largely listed as cytotoxic; 0.76% of 410,000 active; AID 588856, 2011
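HepG2 CAGA-GFP cells (1000/well, DMEM with 1% FBS) received compound, then TGF-beta at 500 pg/mL final, and were incubated 18 hours at 37 degrees C. Viability was read by CellTiter-Glo luminescence. Media-only wells were set as complete cell-killing and DMSO as no toxicity.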
* = called active by the depositor; i = inactive; ? = inconclusive; . = not tested or not shown; ! = not active in a repeat; [ ] = another dose, or the depositor's remark. The call rests on the fitted dose curve; in most records, active means well fitted curve in the direction sought with a large enough effect; inconclusive means small, poorly fitted or top-dose-only effect, or another doubt; inactive means no such curve, though single readings can be large; an effect the other way counts as inactive or inconclusive. Potency means the concentration at half of the fitted maximal effect.

SMILES	ATXN2 expr inh	S2 tox	Apoferritin bind	TGFb SMAD3 inh	HepG2 tox
COc1cccc(NC(=O)C(C)N2C(=O)c3ccccc3C2=O)c1 (stereo not drawn)	9%	i	-2%	-1%	0%
CC(C)c1ccc(NC(=O)c2cc3c([nH]c2=O)CC(C)(C)CC3=O)cc1	.	.	.	-16%	-25%
O=C1C(SCCO)=C(SCCO)C(=O)c2ccccc21	?	.	.	3.2µM*	7.1µM*!
O=C(NC1CCN(C(=O)Nc2ccc(F)cc2)CC1)c1ccccc1F	-12%	i	-2%	-3%	-12%
CC1(COS(N)(=O)=O)CCCCC1	2%	i	5.6µM*	17%	0%
COC(=O)C/C=C\[C@@H](C)[C@@H](/C=N\O[C@@H](C)c1cn([C@H]2COC[C@H]2O)nn1)NS(=O)(=O)c1ccc(C)cc1	.	.	3%[15.3 µM]	.	.
CN(CCCn1cnc2c(OCc3ccccc3)ncnc21)Cc1ccco1	25%	i	.	4%	2%
CN(C)CCNC(=O)c1sc2nc(-c3ccccc3)cc(C(F)(F)F)c2c1N	?	i	-11%	?	11µM*
CCCCCCC1=Cc2cc(OC)c(OC)cc2C(C2(C(=O)OCC)CCCC2=O)O1 (stereo not drawn)	.	.	-10%[15.3 µM]	.	.
C=CCNC(=O)/C(C#N)=C\c1cc(Cl)c(O)c(OCC)c1	0%	i	-11%	10%	8%
CNC(=O)[C@@H]1CCC(=O)N1	6%	i	.	-9%	-3%
O=[N+]([O-])c1cccnc1Nc1ccc(Cl)cc1	.	?	.	2%	-20%
CN1C(=O)CSc2ccc(NC(=O)NCCC3=CCCCC3)cc21	2%	i	22µM*	4%	-25%
Cc1ccc(Cn2cc(/C=C(/C#N)C(=O)Nc3cccc(Cl)c3)c3ccccc32)cc1	-13%	i	12%	?	-27%
C[C@H]1CN([C@@H](C)CO)C(=O)Cc2cc(NS(C)(=O)=O)ccc2O[C@@H]1CN(C)Cc1ccc(Cl)c(Cl)c1	-37%	?	.	11µM*	-33%
C=C1C(=O)[C@]23C[C@H]1CCC2[C@]1(C)CCC[C@@](C)(C(=O)O)C1C[C@@H]3O (stereo partly drawn)	3.5µM*	7.1µM*	.	2.5µM*	-87%
Cc1ccc(F)cc1S(=O)(=O)NCc1nc(N2CCCC2)c2cccc(C)c2n1	.	i	.	.	.
CCOC(=O)c1c(CC(C)C)csc1NC(=O)CCl	-18%	?	?	-10%	20µM*
CCOC(=O)N1C(=O)[C@@](CC)(c2ccccc2)N1C(=O)OCC	-35%	32µM*	-6%	?	-103%
O=C(O)C1CCCCC1C(=O)NCc1ccc(Cl)c(Cl)c1 (stereo not drawn)	.	?	-15%	-8%	-55%
COc1ccccc1C(NC(=O)C1CCN(CCOc2ccc(Cl)cc2Cl)CC1)c1ccccn1 (stereo not drawn)	32µM*	20µM*	.	?	13µM*
O=C(CCCc1nc2ccccc2s1)Nc1nccs1	?	i	-15%	-4%	-33%
O=C(CCc1cn(Cc2ccccc2Cl)c2ccccc12)NC1CCCCC1	.	.	13%	?	-31%
CC[C@@H]1C(=O)N(C)c2cnc(Nc3ccc(C(=O)NC4CCN(C)CC4)cc3OC)nc2N1C1CCCC1	-6%	.	.	.	.
COc1ccc(-c2cc(C3C4C=CCC(C)C4C(=O)N3Cc3ccccc3)ccc2F)cc1OC (stereo not drawn)	.	.	104%	-22%	5%
SMILES	ATXN2 expr inh	S2 tox	Apoferritin bind	TGFb SMAD3 inh	HepG2 tox
O=C1CSc2ccc(C(=O)Nc3cccc(S(=O)(=O)Nc4ccc(Br)cc4)c3)cc2N1	.	?	-20%	13µM*	16µM*
O=C(O)c1cccc(Nc2cc(Cl)c3nonc3c2[N+](=O)[O-])c1	.	?	-11%	-11%	10%
C/C=C\C1=CCCC1Nc1ncnc2ccc(-c3c(C)noc3C)cc12 (stereo not drawn)	.	.	-12%	.	.
CCOc1ccc2nc(NC3=NC(c4ccc(OC)cc4)CC(=O)N3)nc(C)c2c1 (stereo not drawn)	8.9µM*	8.9µM*	-19%	?	-101%
COc1ccc(NC(=O)NCCCN2CCN(c3cc(C)ccc3C)CC2)cc1	?	?	-14%	?	13µM*
NS(=O)(=O)c1ccc(CCNC(=O)c2ccc([N+](=O)[O-])s2)cc1	-34%	i	-4%	?	20µM*
Fc1ccccc1Cn1c(-c2ccccc2)nc2ccccc21	?	32µM*	266%	?	-68%
Cc1nc(SCC(=O)Nc2ccc(C)c(Cl)c2)cc(-c2ccccc2)n1	.	.	?	10µM*	-12%
CC1(C)Cc2c(c(N3CCOCC3)nc3snc(N)c23)CO1	-16%	?	-6%	10µM*	-47%
CC(=O)Nc1ccc(S(=O)(=O)NC2(C(F)(F)F)C(=O)Nc3c2c(=O)[nH]c(=O)n3Cc2ccco2)cc1 (stereo not drawn)	7%	i	1%	-3%	6%
Cc1cccc(C(=O)N2CCC(=O)N(C(COCc3ccccc3)Cc3ccccc3)CC2)c1 (stereo not drawn)	-21%	i	-13%	3%	-8%
CCC(=O)N1CCc2cc(Br)cc(S(=O)(=O)NCCc3cccc(C)c3)c21	.	.	43%	11µM*	-17%
Cc1ccc(Cl)cc1-n1ncc2c(NC3CCCCCC3)ncnc21	?	?	?	11µM*	-33%
NS(=O)(=O)c1ccc(N/N=C/c2cn(-c3ccccc3)nc2-c2ccccc2)c([N+](=O)[O-])c1	.	11µM*	-14%	5.6µM*	6.3µM*
Cc1cc(C(C)(C)C)oc1C(=O)N(CC(=O)NC1CCCC1)c1c(C)cccc1C	?	?	7%	?	16µM*
Cc1ccccc1CN1[C@@H](Cc2ccccc2)COCCS1(=O)=O	-7%	i	.	?	6%
O=C(c1ccc(N2CCOCC2)c([N+](=O)[O-])c1)N1CCCC(C(F)(F)F)C1 (stereo not drawn)	-4%	i	.	-8%	89%
COc1ccccc1C1CN(CCNC(=O)c2ccccc2Cl)Cc2ccccc2O1 (stereo not drawn)	.	i	.	.	.

Bioassay records as filed in PubChem.
